High-throughput results from PubChem BioAssay.
Shown is part of a subset that was picked to be rich in hits.
Pf Dd2 inh: qHTS Primary assay for Inhibitors of Plasmodium falciparum Dd2 growth in vitro | P. falciparum Dd2 growth, SYBR Green, 72 h | Potency, µM (top dose mostly 28.9 µM), actives largely listed as inhibitors | 4.3% of 120,000 active | AID 1347417, 2020; active = well fitted inhibition curve with a large enough effect; also: nearly all actives have a fitted effect of over 65% in size
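Readout: SYBR Green fluorescence, 485 nm excitation, 535 nm emission, after ~16 h lysis at 37C. Before that, Dd2-infected red cells (2.5% hematocrit) grew 72 h with compound, 29 uM top final concentration.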
Of the large screens only hits and unclear results are named; the others gave an inactive call.

O=C(COc1ccccc1)NC1CCN(c2cc(C(F)(F)F)ncn2)CC1	none
Cc1nc(-c2cccs2)cc([C@H]2CN3CC[C@H]2C[C@@H]3CNC(=O)c2ccc(N(C)C)cc2)n1	Pf Dd2 inh 7.1µM
COc1ccc(-c2c(C)c3ccc(O)c(CN4CCCC(C)C4)c3oc2=O)cc1OC (configuration not stated)	Pf Dd2 inh 11µM
O=C(Nc1ccc(Cl)cc1)N1Cc2[nH]cnc2C[C@H]1c1nc(-c2ccc(F)c(Cl)c2)no1	none
CC(C)c1cc(C(=O)N2CCN(C)[C@@H]3CS(=O)(=O)C[C@@H]32)nc2ncnn12	none
Cc1ccc2c(c1)C(C)(c1ccccc1)CC(C)(C)N2C(=O)c1ccc(F)cc1 (configuration not stated)	Pf Dd2 inh 5.62µM
CN1CCN(Cc2c(O)ccc3cc(-c4ccccc4)c(=O)oc23)CC1	Pf Dd2 inh 10µM
COc1cccc(-c2ccccc2NC(=O)C2CCN(Cc3ccccc3F)CC2)c1	none
O=C(NCC12CC3CC(CC(C3)C1)C2)c1cc2nc(-c3ccc(Cl)cc3)cc(C(F)(F)F)n2n1	none
CCCC1=Nc2cc(C(=O)NC(C)c3ccccc3)ccc2Sc2ccc(C)cc21 (configuration not stated)	none
CCc1noc(-c2cn(C3CCN(C(=O)c4ccc(OC)cc4)CC3)nn2)n1	none
O=C1N(C2CCNCC2)C(c2ccccc2)C12CCCC2 (configuration not stated)	Pf Dd2 inh 5µM
COc1nc2c(cc1CNC(=O)CSC)C(=O)N(CCc1ccccn1)C2	none
COc1ccc(-c2cnnn2-c2ccc(NC(=O)c3ccc(S(=O)(=O)N(C)C)cc3)cc2)cc1	none
COc1cccc(NC(=O)[C@@H]2C[C@@H](c3cccc(C(F)(F)F)c3)N(C)C2)c1	none
COc1ccc(CN2Cc3cc(NC(=O)Cc4ccc(F)cc4)ccc3OCC2=O)c(OC)c1	none
O=C1[C@@H]2C[C@@H](CN2C(=O)c2ccc(C(F)(F)F)cc2)Oc2ccccc2N1Cc1ccccc1	none
COc1ccc(OC)c(NCc2cccn2-c2nnc(N3CCC(C)CC3)s2)c1	none
COc1ccc(C)cc1NC(=O)c1oc2ccc(S(=O)(=O)N3CCOCC3)cc2c1C	none
O=C1NCCOCCN(C(=O)c2nccc3ccccc23)[C@H]2CCC[C@@H]12	none
O=C(C1CC12CCCC2)N1CCc2onc(-c3cccc(F)c3)c2C1 (configuration not stated)	none
CCCOc1ccc(C2c3c(-c4c(C)cc(C)cc4O)n[nH]c3C(=O)N2CCO)cc1 (configuration not stated)	none
COc1cccc(CNC(=O)C2CCCCC(=O)N2)c1OC (configuration not stated)	none
COCC(=O)NC1CCC12CCN(C(=O)C1CC1)CC2 (configuration not stated)	none
O=C(O)COCC(=O)N[C@H]1CO[C@H]2[C@@H]1OC[C@@H]2n1nnnc1Oc1ccc(-n2cncn2)cc1	none
CN1[C@@H](CCC(=O)N2CCC(O)CC2)CNC(=O)[C@@H]2[C@H]1CCN2Cc1nc2ccccc2n1C	none
CCOC(=O)c1oc2ccc(S(=O)(=O)n3nc(-c4cc(OCC)c(OCC)c(OCC)c4)cc3N)cc2c1C	Pf Dd2 inh 10µM
Cc1ccc(SC2CCN(Cc3nc(CCc4ccccc4)no3)CC2)cc1	none
CCOc1ccc(CN(CCc2ccc3c(c2)OCO3)Cc2cc(OC)ccc2O)cc1	Pf Dd2 inh 0.71µM
COc1ccc(S(=O)(=O)N(CCc2ccccc2)CC(=O)NCc2ccccc2)cc1	none
O=C(CN1CCOCC1)N1CC2CC(C1)[C@H]1CCCC(=O)N1C2 (some centres not stated)	none
COc1ccc2c(c1)C1(CCN(S(=O)(=O)c3ccc(Cl)cc3)C1)C(=O)N2C (configuration not stated)	none
COc1ccc(C(=O)NC[C@H]2C[C@@H]3CCN2C[C@@H]3c2cc(-c3ccccc3Br)nc(C)n2)cc1	Pf Dd2 inh 7.1µM
COc1cccc(CNC(=O)[C@@H]2C[C@@H](O)CN2C2CCN(C(=O)c3ccncc3)CC2)c1	none
Cc1oc(-c2cccc(Oc3ccccc3)c2)nc1CN1CC[C@H](N(C)C)C1	none
CC1(C)[C@H]2CC[C@@H](CNC(=O)c3cccnc3)[C@@H]1C2	none
COCCNC(=O)c1ccc(OC2CCN(CCC(C)c3ccc(C)o3)CC2)c(Cl)c1 (configuration not stated)	Pf Dd2 inh 4.47µM
CCN1c2cc(C(=O)NCc3ccc(SC)cc3)ccc2C(=O)N2CCCCC21 (configuration not stated)	none
COc1ccc(-c2ccc3c(n2)CN(C)C(=O)CO3)cc1	none
CCc1nc(C)c(C(=O)N2CCC3(CC2)CC(c2ccccc2)CN(CC)C3)o1 (configuration not stated)	none
O=C(c1nc(-c2ccc(Cl)nc2)c2ccccn12)N1CCOCC1	none
CNCC(=O)N1CCCC(c2nnc(CN3CCOCC3)n2C)C1 (configuration not stated)	none
c1ccc(CCc2noc(CN3CCCCC3CCn3cccn3)n2)cc1 (configuration not stated)	none
Clc1ccc(Nc2ncc(-c3cccnc3)c3c2OCC3)cc1	Pf Dd2 inh 10µM
O=C(NC1CCS(=O)(=O)C1)C1CCCCC(=O)N1Cc1ccccc1 (configuration not stated)	none
Cc1nc(C)c(C(=O)N2CCC(N3C(=O)C4(CCCC4)C3c3scnc3C)CC2)s1 (configuration not stated)	none
COCCNC(=O)CSc1c2c(nc3cc(Cl)ccc13)CCCC2	none
COCCn1cnnc1CCNC(=O)c1oc2cc(OC)ccc2c1C	none
COc1ccc(N2CCN(C(=O)CC3CCCCN(C)C3=O)CC2)cc1 (configuration not stated)	none
Cc1nc(-c2ccc(OC3CCN(C(=O)NC4CCCCC4)C3)cc2)no1 (configuration not stated)	none
COc1ccc(-c2nc(C)nc3c2CN(Cc2ccc(NC(C)=O)cc2)CC3)cc1	none
CC(C)Nc1nc2c(-c3cccc(Br)c3)nnn2c2ccccc12	none
COc1ccc(NC(=O)CSC2=Nc3ccccc3C3=NC(CCC(=O)NCc4ccc(F)cc4)C(=O)N23)cc1Cl (configuration not stated)	Pf Dd2 inh 11µM
COc1cc(NC(=O)CSc2ncccc2C(=O)OC(C)C)cc(OC)c1	none
COc1ccccc1NC(=O)Cn1c(=O)n(-c2cccc(Cl)c2)c(=O)c2sc3ccccc3c21	none
O=C(Nc1ccccc1)N1C[C@@H](F)[C@@H](OCc2nc3ccccc3o2)C1	none
CCc1ccc(NC(=O)Cn2nnc(C(=O)NCc3ccc(C)cc3)c2N)cc1	none
COc1ccc(C(=O)N2CCC3(CC2)NC(=O)N(c2ccccc2Cl)N3)cc1F	none
Cc1cnc(C(=O)NC2C[C@H]3CC[C@@H](C2)N3C(=O)c2sccc2C)cn1 (some centres not stated)	none
COc1ccc(C(=O)c2c(N)c(-c3nc(-c4ccc5c(c4)OCO5)cs3)c3ccccn23)cc1	none
COC(=O)c1c(-c2ccc(Cl)cc2)noc1N1CCN(c2ccc(C)cc2C)CC1	Pf Dd2 inh 8.91µM
CN1CCC2(CCC1=O)CN(S(=O)(=O)c1cn(C)cn1)CCN2C (configuration not stated)	none
COc1cc2c(cc1OC1CCCC1)NC(=O)C21CCN(c2nc(C)cc(C)n2)CC1	Pf Dd2 inh 11µM
CCCN(C(=O)c1nn(-c2ccc(OC)c(Cl)c2)c(=O)c2c1c1ccccc1n2C)c1ccccc1F	none
